Experiment in all cases: protein-binding microarray (PBM); PBM: ~300 nM protein, 6 mM HEPES pH 7.8, 80 mM KCl, 0.5 mM EDTA, 0.5 mM EGTA, 6% glycerol, 35 ng/ul poly-dIdC, 1% milk, 1 h, room temperature; Ap Aiptasia and Nv Nematostella (sea anemones) / Co Capsaspora / Aq Amphimedon (sponge) / Dm Drosophila / Hu human; RHD is the Rel homology domain; high values mean tight binding
Holding throughout (conditions): dsDNA, one strand shown

For one experiment, the target named is T1, GST-Ap-NF-kB RHD (Exaiptasia pallida (Aiptasia), UniProt A0A913YAJ5 2-422).
T1 sequence: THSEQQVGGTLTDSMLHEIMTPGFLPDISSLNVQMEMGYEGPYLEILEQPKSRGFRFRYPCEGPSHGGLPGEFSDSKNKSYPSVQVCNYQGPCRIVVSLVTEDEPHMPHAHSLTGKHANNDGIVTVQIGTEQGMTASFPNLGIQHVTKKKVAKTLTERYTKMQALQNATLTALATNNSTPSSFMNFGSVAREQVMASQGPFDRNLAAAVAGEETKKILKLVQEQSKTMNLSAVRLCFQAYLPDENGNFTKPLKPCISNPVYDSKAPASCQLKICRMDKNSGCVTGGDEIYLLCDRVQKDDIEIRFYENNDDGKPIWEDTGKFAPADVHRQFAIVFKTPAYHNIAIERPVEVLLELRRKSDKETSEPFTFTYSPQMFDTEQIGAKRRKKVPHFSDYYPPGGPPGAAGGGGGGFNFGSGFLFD

Experiment [1] concerns the target T2, GST-Nv-NF-kB (Cys allele) (Nematostella vectensis, UniProt E5G601 2-411).
T2 sequence: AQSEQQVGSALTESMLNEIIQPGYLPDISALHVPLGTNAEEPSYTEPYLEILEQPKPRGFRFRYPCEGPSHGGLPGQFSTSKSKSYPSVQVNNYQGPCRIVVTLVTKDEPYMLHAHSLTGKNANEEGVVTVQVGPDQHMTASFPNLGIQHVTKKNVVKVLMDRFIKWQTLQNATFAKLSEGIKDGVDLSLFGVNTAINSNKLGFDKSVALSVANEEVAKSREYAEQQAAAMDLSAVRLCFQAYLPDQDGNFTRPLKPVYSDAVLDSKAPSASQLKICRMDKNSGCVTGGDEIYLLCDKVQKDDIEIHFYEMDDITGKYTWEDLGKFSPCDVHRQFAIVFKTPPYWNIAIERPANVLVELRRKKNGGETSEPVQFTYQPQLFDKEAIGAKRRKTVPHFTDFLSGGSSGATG

Experiment [2] concerns the target T3, GST-Nv-NF-kB (Ser allele) (Nematostella vectensis, UniProt A7UNT2 2-411).
T3 sequence: T2 sequence with Q21R, C66S, S207N, E215Q, V217A, E225K, A268E, D399E

The target in another experiment is T4, GST-Co-NF-kB (Capsaspora owczarzaki, UniProt F1ARL5 200-546).
T4 sequence: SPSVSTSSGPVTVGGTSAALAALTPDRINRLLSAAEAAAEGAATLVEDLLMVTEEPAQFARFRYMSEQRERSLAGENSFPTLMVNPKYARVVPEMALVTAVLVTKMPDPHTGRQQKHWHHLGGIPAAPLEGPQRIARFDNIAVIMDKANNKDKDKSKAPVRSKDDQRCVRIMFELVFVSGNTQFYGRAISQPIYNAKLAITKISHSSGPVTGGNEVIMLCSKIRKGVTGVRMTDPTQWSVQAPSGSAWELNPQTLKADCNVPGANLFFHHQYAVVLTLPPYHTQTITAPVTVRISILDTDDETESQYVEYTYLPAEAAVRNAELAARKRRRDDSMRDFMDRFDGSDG

The next experiment addresses T5, GST-Dm-Relish (Drosophila melanogaster, UniProt Q94527 99-473).
T5 sequence: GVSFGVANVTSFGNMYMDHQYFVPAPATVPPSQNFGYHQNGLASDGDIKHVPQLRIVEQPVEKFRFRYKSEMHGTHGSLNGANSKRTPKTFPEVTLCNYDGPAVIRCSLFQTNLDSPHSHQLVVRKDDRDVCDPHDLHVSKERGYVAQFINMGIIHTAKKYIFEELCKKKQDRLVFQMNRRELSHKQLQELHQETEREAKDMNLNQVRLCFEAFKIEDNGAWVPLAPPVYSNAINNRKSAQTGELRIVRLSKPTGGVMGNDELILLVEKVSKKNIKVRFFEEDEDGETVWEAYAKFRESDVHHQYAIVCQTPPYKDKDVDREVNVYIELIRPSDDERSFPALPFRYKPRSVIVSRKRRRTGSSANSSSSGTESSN

In another experiment the target is T6, GST-Aq-NF-kB (Amphimedon queenslandica, UniProt A9Y5G7 2-389).
T6 sequence: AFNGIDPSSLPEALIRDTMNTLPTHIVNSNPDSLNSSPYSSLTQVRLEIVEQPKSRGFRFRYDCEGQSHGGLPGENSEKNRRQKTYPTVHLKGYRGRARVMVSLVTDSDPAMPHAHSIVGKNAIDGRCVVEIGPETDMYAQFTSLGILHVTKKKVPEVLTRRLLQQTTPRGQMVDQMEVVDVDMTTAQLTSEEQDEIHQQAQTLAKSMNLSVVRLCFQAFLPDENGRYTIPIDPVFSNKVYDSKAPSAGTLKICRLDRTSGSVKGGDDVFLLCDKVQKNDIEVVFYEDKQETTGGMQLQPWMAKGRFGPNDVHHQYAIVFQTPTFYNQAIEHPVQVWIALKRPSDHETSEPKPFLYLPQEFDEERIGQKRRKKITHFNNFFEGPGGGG

Another experiment deals with GST-Hu-p50 (Homo sapiens, UniProt P19838 7-356).

We go through twelve sequences from publication PMC5700166.

Positions count from the first letter of the chain named.

Chain of GST-Hu-p50 (P19838 7-356): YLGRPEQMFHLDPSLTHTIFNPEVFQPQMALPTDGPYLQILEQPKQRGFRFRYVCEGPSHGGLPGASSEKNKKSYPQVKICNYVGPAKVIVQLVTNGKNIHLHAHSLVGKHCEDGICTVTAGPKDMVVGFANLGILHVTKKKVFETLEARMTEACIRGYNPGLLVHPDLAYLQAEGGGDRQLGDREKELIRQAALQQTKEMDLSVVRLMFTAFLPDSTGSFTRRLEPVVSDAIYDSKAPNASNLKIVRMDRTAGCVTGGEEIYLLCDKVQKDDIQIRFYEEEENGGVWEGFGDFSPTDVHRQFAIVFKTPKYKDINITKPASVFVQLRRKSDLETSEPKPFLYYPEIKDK

For the sequence “CCGATTAACATCAGCAAATCCCCTGATGTTAATCGGGTCTTGATTCGCTTGACGCTGCTG”, the binding signal turned out to be 6.73 z-score with GST-Ap-NF-kB RHD; 7.25 z-score in experiment [1]; 9.83 z-score in experiment [2]; 2.93 z-score with GST-Co-NF-kB; 5.54 z-score with GST-Dm-Relish; 5.19 z-score with GST-Aq-NF-kB. The sequence also came in with a binding signal with GST-Hu-p50 of 6.91 z-score.

As for “CCGATTAACATCAGAAAAGTCCCTGATGTTAATCGGGTCTTGATTCGCTTGACGCTGCTG”, the binding signal in the experiment with GST-Ap-NF-kB RHD is 7.92 z-score; in experiment [1], 10.1 z-score; in experiment [2], 9.94 z-score; with GST-Co-NF-kB, 1.28 z-score; in the experiment with GST-Dm-Relish, 8.36 z-score; with GST-Aq-NF-kB it was 8.15 z-score. In addition, in the experiment with GST-Hu-p50, the binding signal was found to be 6.91 z-score.

Regarding “CCGATTAACATCAGGGGGAAACATGATGTTAATCGGGTCTTGATTCGCTTGACGCTGCTG”, the binding signal with GST-Ap-NF-kB RHD came to 6.11 z-score; in experiment [1], 7.08 z-score; in experiment [2], 9.19 z-score; in the experiment with GST-Co-NF-kB, 10.9 z-score; in the experiment with GST-Dm-Relish, 3.99 z-score; in the experiment with GST-Aq-NF-kB, 5.49 z-score. The sequence also displayed a binding signal with GST-Hu-p50 of 6.58 z-score.

Take “CCGATTAACATCAAACTTTCCCCTGATGTTAATCGGGTCTTGATTCGCTTGACGCTGCTG”: the binding signal with GST-Ap-NF-kB RHD turned out to be 7.27 z-score; in experiment [1], 8.67 z-score; in experiment [2] it was 9.66 z-score; with GST-Co-NF-kB, 8.89 z-score; with GST-Dm-Relish, 4.44 z-score; with GST-Aq-NF-kB, 7.57 z-score. This sequence also returned a binding signal in the experiment with GST-Hu-p50 of 6.2 z-score.

For the sequence “CCGATTAACATCACAAACTCCCCTGATGTTAATCGGGTCTTGATTCGCTTGACGCTGCTG”, the binding signal turned out to be 7.26 z-score with GST-Ap-NF-kB RHD; 5.84 z-score in experiment [1]; 7.23 z-score in experiment [2]; 4.83 z-score in the experiment with GST-Co-NF-kB; 5.81 z-score with GST-Dm-Relish; 5.35 z-score in the experiment with GST-Aq-NF-kB. The same sequence had a binding signal with GST-Hu-p50 of 5.66 z-score.

On to “CCGATTAACATCAAAGAATCCCCTGATGTTAATCGGGTCTTGATTCGCTTGACGCTGCTG”, for which the binding signal was found to be 8.71 z-score with GST-Ap-NF-kB RHD; 9.68 z-score in experiment [1]; 11.8 z-score in experiment [2]; 4.06 z-score with GST-Co-NF-kB; 9.1 z-score with GST-Dm-Relish; 6.89 z-score with GST-Aq-NF-kB. Moreover, the binding signal with GST-Hu-p50 worked out at 7.06 z-score.

Turning to “CCGATTAACATCAACAATCCCCCTGATGTTAATCGGGTCTTGATTCGCTTGACGCTGCTG”, the binding signal in the experiment with GST-Ap-NF-kB RHD was 7.89 z-score; in experiment [1], 7.16 z-score; in experiment [2] it was 7.92 z-score; with GST-Co-NF-kB it was 5.22 z-score; with GST-Dm-Relish it was 5.46 z-score; with GST-Aq-NF-kB, 5.71 z-score. Also, the binding signal in the experiment with GST-Hu-p50 was 6.6 z-score.

In the case of “CCGATTAACATCAAAACATCCCCTGATGTTAATCGGGTCTTGATTCGCTTGACGCTGCTG”, the binding signal with GST-Ap-NF-kB RHD was 6.41 z-score; in experiment [1], 8.11 z-score; in experiment [2], 8.22 z-score; with GST-Co-NF-kB it was 4.63 z-score; in the experiment with GST-Dm-Relish, 8.65 z-score; with GST-Aq-NF-kB, 7.07 z-score. In the experiment with GST-Hu-p50, this sequence had a binding signal of 5.91 z-score.

For “CCGATTAACATCAATTATTCCCCTGATGTTAATCGGGTCTTGATTCGCTTGACGCTGCTG”, the binding signal with GST-Ap-NF-kB RHD was found to be 6.67 z-score; in experiment [1] it was 9.08 z-score; in experiment [2] it was 9.75 z-score; in the experiment with GST-Co-NF-kB, 9.22 z-score; with GST-Dm-Relish it was 5.24 z-score; with GST-Aq-NF-kB it was 5.63 z-score. In the experiment with GST-Hu-p50, this sequence displayed a binding signal of 6.11 z-score.

In the case of “CCGATTAACATCAAGTATCCCCCTGATGTTAATCGGGTCTTGATTCGCTTGACGCTGCTG”, the binding signal with GST-Ap-NF-kB RHD is 6.69 z-score; in experiment [1], 5.06 z-score; in experiment [2], 6.27 z-score; with GST-Co-NF-kB, 7.27 z-score; with GST-Dm-Relish, 4.38 z-score; in the experiment with GST-Aq-NF-kB, 4.99 z-score. Further, the binding signal with GST-Hu-p50 came out at 5.34 z-score.

In the case of “CCGATTAACATCACGGTTTCCCCTGATGTTAATCGGGTCTTGATTCGCTTGACGCTGCTG”, the binding signal worked out at 7.03 z-score in the experiment with GST-Ap-NF-kB RHD; 7.64 z-score in experiment [1]; 9.99 z-score in experiment [2]; 7.67 z-score with GST-Co-NF-kB; 5.09 z-score with GST-Dm-Relish; 5.42 z-score with GST-Aq-NF-kB. Moreover, in the experiment with GST-Hu-p50, the binding signal was found to be 5.88 z-score.

“CCGATTAACATCAGGGAAACACATGATGTTAATCGGGTCTTGATTCGCTTGACGCTGCTG”: the binding signal in the experiment with GST-Ap-NF-kB RHD was 2.17 z-score; in experiment [1] it was 2.95 z-score; in experiment [2] it was 3.46 z-score; in the experiment with GST-Co-NF-kB, 3.05 z-score; with GST-Dm-Relish, 6.06 z-score; with GST-Aq-NF-kB it was 3.52 z-score. The same sequence displayed a binding signal with GST-Hu-p50 of 1.39 z-score.
